Assay results: PubChem BioAssay (Tox21)
Values joined by “and” are separate entries in the source; they are usually repeats but may differ in a detail not shown here. Equal values may be shown once. Inconclusive results are not listed. Entries that show only a call come without a potency. More than one record can exist for a structure, and the calls need not agree. Active and inactive are the calls of the source. Unless noted, calls come from the whole dose curve.

Experiments:
[1] = Nuclear factor erythroid 2-related factor 2/antioxidant responsive element (Nrf2/ARE) small molecule agonists: qHTS cell viability counter screen in human keratinocytes (AID 1919968; active = well fitted curve in the direction sought with a large enough effect in the repeat runs; an effect the other way counts as inactive or inconclusive; note: nearly all actives have a fitted effect of over 55% in size)
Procedure, shortened: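 HaCaT ARE reporter line, 1,500 cells/well; 5 h settle, 37 C/5% CO2; cpd in DMSO pinned; 23 h exposure; CellTiter-Fluor, 1 h; fluorescence.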

[2] = Nuclear factor erythroid 2-related factor 2/antioxidant responsive element (Nrf2/ARE) small molecule agonists: luciferase reporter gene qHTS assay in human keratinocytes (AID 1919969); note: nearly all actives have a fitted effect of over 35% in size
[3] = target: Gonadotropin-releasing hormone receptor (Homo sapiens) (UniProt P30968); experiment: Human gonadotropin-releasing hormone receptor (GnRHR) small molecule agonists, calcium flux assay in GnRHR-HEK293 cells (AID 1920063); note: nearly all actives have a fitted effect of over 35% in size
Chain of Gonadotropin-releasing hormone receptor (Homo sapiens) (P30968 whole entry, looked up): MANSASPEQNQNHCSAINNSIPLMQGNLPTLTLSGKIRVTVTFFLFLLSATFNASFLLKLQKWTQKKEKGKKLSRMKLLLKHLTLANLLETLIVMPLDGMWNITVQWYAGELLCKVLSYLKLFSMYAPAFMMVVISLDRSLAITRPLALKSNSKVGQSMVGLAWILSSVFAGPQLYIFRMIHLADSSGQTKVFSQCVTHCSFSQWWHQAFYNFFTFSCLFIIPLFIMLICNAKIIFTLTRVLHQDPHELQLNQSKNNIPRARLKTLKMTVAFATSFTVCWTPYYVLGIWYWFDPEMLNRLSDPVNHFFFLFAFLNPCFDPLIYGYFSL
Procedure, shortened: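 GnRHR-HEK293, 1500 cells/well, 18 h 37 C/5% CO2; Ca dye 1 h 37 C; cpd pinned (DMSO), agonist mode; kinetic FL 480/540, 3 min, 1 s reads; 15 conc, n=3.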

[4] = target: KiSS-1 receptor (Homo sapiens) (UniProt Q969F8); experiment: Human kisspeptin (KISS1R) small molecule agonists, calcium flux assay in KISS1R-HEK293 cells (AID 1920064; active = well fitted curve in the direction sought with a large enough effect in the repeat runs; an effect the other way counts as inactive or inconclusive)
Chain of KiSS-1 receptor (Homo sapiens) (Q969F8 whole entry, looked up): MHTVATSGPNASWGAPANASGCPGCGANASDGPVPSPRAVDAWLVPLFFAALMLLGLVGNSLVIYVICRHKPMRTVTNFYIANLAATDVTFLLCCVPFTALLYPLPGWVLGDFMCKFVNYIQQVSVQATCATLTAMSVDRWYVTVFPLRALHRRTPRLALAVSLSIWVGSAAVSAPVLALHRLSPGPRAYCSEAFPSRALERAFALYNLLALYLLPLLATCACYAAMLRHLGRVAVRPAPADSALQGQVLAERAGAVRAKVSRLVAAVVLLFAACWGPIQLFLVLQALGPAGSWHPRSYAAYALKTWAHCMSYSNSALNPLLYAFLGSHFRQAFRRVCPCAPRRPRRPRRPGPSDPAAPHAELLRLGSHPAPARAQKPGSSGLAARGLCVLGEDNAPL
Procedure, shortened: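 Stable human KISS1R HEK293 line; 18 h plating, 37 C/5% CO2; calcium dye 1 h 37 C; compound pin transfer; kinetic fluorescence Ex/Em 480/540, 3 min.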

[5] = G protein-coupled receptor (GPCR) small molecule agonists, calcium flux assay: HEK293 wild type cell line counter screen (AID 1920065)
Procedure, shortened: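 Kinetic fluorescence at Ex/Em 480/540, recorded every second over 3 min, served as the read-out after compound addition. Each compound was tested at 15 concentrations in triplicate on cells pre-loaded with calcium dye for 1 h.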

[6] = p53 small molecule agonists, cell-based qHTS assay with human liver microsomes (AID 1963577);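 note: p53 response element beta-lactamase reporter cells with liver microsomes plus NADPH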
Procedure, shortened: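 16 h, 37 C exposure of p53RE-bla cells to compounds with human liver microsomes and NADPH (0.5 mg/mL final each); detection via LiveBLAzer mixture, 2 h dark at room temperature.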

[7] = p53 small molecule agonists, cell-based qHTS assay with rat liver microsomes (AID 1963578)
Procedure, shortened: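 With rat liver microsomes and NADPH present (0.5 mg/mL final each), p53RE-bla cells are treated with compound for 16 h at 37 C. LiveBLAzer detection mixture is then applied for 2 h at room temperature in the dark.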

[8] = p53 small molecule agonists, cell-based qHTS assay with human liver microsomes: qHTS cell viability counter screen (AID 1963579); note: nearly all actives have a fitted effect of over 45% in size
Procedure, shortened: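 In this multiplexed counter screen, the reporter plates were subsequently treated with CellTiter-Glo so that cell viability, reflected by luminescence, could be recorded for p53RE-bla cells dosed 16 h with compounds under microsomal activation (HLM and NADPH).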

[9] = p53 small molecule agonists, cell-based qHTS assay with rat liver microsomes: qHTS cell viability counter screen (AID 1963580); note: nearly all actives have a fitted effect of over 45% in size
Procedure, shortened: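 In HCT-116 cells carrying a p53 response element-bla reporter, compounds were metabolically activated in situ by rat liver microsomes with NADPH over 16 h. Cell ATP content then served as the cytotoxicity measure.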

[10] = p53 small molecule agonists, cell-based qHTS assay: qHTS cell viability counter screen (AID 1963581); note: nearly all actives have a fitted effect of over 45% in size
Procedure, shortened: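 HCT-116 p53RE-bla cells, 4,000/well, plated 5 h before compound pin transfer; 16 h at 37 C; bla substrate 2 h RT; then CellTiter-Glo, 30 min RT, luminescence.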

[11] = p53 small molecule agonists, cell-based qHTS assay (AID 1963582; active = well fitted activation curve with a large enough effect in the signal ratio in the repeat runs, not every such curve was filed as active; the % refers to the signal ratio)
Procedure, shortened: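 Reporter line: p53RE-bla. Pre-incubation 5 h, 37 C, 5% CO2; compound (DMSO, pin tool) 16 h, 37 C; B/G FRET substrate 2 h RT; fluorescence intensity read.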

[12] = target: 5-hydroxytryptamine receptor 2A (Homo sapiens) (UniProt P28223); experiment: 5-hydroxytryptamine receptor 2A (HTR2A) small molecule antagonists, cell-based qHTS assay (AID 1963586); note: nearly all actives have a fitted effect of over 45% in size
Chain of 5-hydroxytryptamine receptor 2A (Homo sapiens) (P28223 whole entry, looked up): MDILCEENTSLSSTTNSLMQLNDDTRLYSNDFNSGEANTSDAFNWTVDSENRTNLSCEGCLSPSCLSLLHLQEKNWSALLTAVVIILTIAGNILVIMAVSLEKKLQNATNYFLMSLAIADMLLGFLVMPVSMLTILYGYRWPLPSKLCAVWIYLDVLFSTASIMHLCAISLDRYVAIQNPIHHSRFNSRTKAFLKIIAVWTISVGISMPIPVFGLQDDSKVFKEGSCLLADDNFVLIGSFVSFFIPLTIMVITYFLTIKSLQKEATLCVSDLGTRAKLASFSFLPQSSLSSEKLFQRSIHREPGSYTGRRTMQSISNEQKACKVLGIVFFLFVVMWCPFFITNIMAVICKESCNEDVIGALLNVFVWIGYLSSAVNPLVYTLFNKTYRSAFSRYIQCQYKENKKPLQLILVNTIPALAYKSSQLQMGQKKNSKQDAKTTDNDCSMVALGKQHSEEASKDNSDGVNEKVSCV
Procedure, shortened: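 Antagonist-mode intracellular calcium assay: DOI (4 nM) added after 5 min compound pre-incubation at room temperature to dye-loaded HTR2A-CHO cells. Fluorescence followed for 3 min, sampled every second.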

[13] = target: 5-hydroxytryptamine receptor 2A (Homo sapiens) (UniProt P28223); experiment: 5-hydroxytryptamine receptor 2A (HTR2A) small molecule agonists, cell-based qHTS assay (AID 1963587); note: nearly all actives have a fitted effect of over 30% in size
Procedure, shortened: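 HTR2A-CHO cells, plated 18 h at 37 C/5% CO2, dye-loaded 1 h at 37 C; compounds in DMSO added by pin tool (agonist mode). Intracellular calcium flux read as kinetic fluorescence on FDSS over 2 min at 1 s intervals.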

[14] = target: Muscarinic acetylcholine receptor M1 (Homo sapiens) (UniProt P11229); experiment: Cholinergic receptor muscarinic 1 (CHRM1) small molecule antagonists, cell-based qHTS assay (AID 1963588); note: nearly all actives have a fitted effect of over 40% in size; note: potency is the fitted concentration of half-maximal effect
Chain of Muscarinic acetylcholine receptor M1 (Homo sapiens) (P11229 whole entry, looked up): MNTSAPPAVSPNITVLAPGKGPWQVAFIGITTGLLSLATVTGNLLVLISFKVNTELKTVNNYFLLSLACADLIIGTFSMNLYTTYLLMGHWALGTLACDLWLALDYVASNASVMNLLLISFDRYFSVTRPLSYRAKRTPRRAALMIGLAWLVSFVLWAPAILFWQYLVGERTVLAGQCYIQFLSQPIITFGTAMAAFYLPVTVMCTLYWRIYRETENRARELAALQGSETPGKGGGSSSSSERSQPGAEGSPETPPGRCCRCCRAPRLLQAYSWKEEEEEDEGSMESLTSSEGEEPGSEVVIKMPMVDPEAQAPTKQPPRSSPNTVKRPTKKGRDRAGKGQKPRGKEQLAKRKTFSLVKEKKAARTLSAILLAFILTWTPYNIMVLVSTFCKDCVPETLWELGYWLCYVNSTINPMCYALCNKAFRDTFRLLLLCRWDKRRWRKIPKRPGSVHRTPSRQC
Procedure, shortened: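 CHRM1-CHO calcium-flux assay, antagonist mode. Cells were seeded 18 h, dye-loaded 1 h at 37 C and given compound for 5 min at RT, then acetylcholine was added at 50nM. FDSS fluorescence was read 3 min; 15 concentrations, three runs.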

[15] = target: Muscarinic acetylcholine receptor M1 (Homo sapiens) (UniProt P11229); experiment: Cholinergic receptor muscarinic 1 (CHRM1) small molecule agonists, cell-based qHTS assay (AID 1963589); note: nearly all actives have a fitted effect of over 35% in size
Procedure, shortened: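 Human M1 in stable CHO line; 18 h plating, 1 h dye load 37 C; cpd added (agonist mode); Ca2+ fluorescence kinetic read, 1 s intervals; 15 conc, 3 runs.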

[16] = cAMP Responsive Elements (CRE) small molecule agonists, cell-based qHTS assay (AID 1963590)
Procedure, shortened: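 HEK 293T CRE-bla, 2,000 cells/well, 18 h preincubation 37 C/5% CO2; cpds (DMSO) pinned, 3 h; LiveBLAzer B/G FRET substrate, 2 h RT.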

[17] = cAMP Responsive Elements (CRE) small molecule antagonists, cell-based qHTS assay (AID 1963591; active = well fitted inhibition curve with a large enough effect in the signal ratio in the repeat runs, not every such curve was filed as active; the % refers to the signal ratio)
Procedure, shortened: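 Beta-lactamase reporter read by FRET substrate (LiveBLAzer B/G) after 2 h at room temperature. CRE-bla HEK293T cells had received compound plus 0.25 uM (final) NKH477 for 3 h at 37 °C.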

[18] = target: Beta-2 adrenergic receptor (Homo sapiens) (UniProt P07550); experiment: Adrenergic beta2 receptor (ADRB2) small molecule antagonists, cell-based qHTS assay (AID 1963592); note: series mostly up to about 92 µM; nearly all actives have a fitted effect of over 50% in size
Chain of Beta-2 adrenergic receptor (Homo sapiens) (P07550 whole entry, looked up): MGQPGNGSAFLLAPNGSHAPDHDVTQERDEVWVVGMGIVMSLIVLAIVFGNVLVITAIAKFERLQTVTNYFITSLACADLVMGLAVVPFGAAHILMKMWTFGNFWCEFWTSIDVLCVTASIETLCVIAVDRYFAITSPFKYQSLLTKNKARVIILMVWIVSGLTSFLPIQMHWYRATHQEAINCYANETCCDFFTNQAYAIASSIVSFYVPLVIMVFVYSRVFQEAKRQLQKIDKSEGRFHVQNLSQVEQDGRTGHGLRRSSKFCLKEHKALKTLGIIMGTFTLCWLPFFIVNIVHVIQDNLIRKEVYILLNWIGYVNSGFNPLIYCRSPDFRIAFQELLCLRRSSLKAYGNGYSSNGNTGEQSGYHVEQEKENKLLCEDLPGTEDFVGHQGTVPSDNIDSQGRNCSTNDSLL
Procedure, shortened: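 Cells (CHO, stable ADRB2 overexpression) incubated 18-20hr at 37C; compounds added from DMSO; agonist mix (1nM isoproterenol, 100uM IBMX, 25uM Ro-20-1724) added; 0.5hr RT; d2-cAMP and anti-cAMP-cryptate added; 1hr RT; 665/615 nm read.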

[19] = target: D(2) dopamine receptor (Homo sapiens) (UniProt P14416); experiment: Dopamine D2 receptor (DRD2) small molecule agonists, cell-based qHTS assay (AID 1963594); note: nearly all actives have a fitted effect of over 35% in size
Chain of D(2) dopamine receptor (Homo sapiens) (P14416 whole entry, looked up): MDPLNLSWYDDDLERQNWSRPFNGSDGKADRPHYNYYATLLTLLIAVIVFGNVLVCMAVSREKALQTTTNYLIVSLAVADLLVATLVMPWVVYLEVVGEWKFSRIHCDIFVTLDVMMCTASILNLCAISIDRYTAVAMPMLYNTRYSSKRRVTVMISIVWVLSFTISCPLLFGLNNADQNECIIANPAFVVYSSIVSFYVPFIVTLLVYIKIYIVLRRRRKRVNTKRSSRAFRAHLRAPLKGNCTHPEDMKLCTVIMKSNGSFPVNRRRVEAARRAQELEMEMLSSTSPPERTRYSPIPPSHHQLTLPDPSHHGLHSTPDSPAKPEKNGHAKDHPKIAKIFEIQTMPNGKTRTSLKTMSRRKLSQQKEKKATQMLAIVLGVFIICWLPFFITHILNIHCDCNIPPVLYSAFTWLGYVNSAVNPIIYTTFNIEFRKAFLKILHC
Procedure, shortened: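 HEK293 cells stably expressing DRD2 were cultured 24 h at 37 C, then given Ro20-1724 (0.1 mM final) and compounds for 10 min at room temperature. NKH477 (200nM) was then added for 30 min. cAMP was read by HTRF.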

[20] = target: D(2) dopamine receptor (Homo sapiens) (UniProt P14416); experiment: Dopamine D2 receptor (DRD2) small molecule antagonists, cell-based qHTS assay (AID 1963595; active = well fitted inhibition curve with a large enough effect in the signal ratio in the repeat runs, with a control signal flat; the % refers to the signal ratio)
Procedure, shortened: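 HTRF cAMP read-out at 665 and 620 nm emission (340 nm excitation). Antagonist mode: compounds were tested against 12 nM quinpirole in DRD2-HEK293 cells, with 200 nM NKH477 raising cAMP and 0.1 mM Ro20-1724 blocking its breakdown.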

Compound	Potency [1]	Potency [2]	Potency [3]	Potency [4]	Potency [5]	Potency [6]	Potency [7]	Potency [8]	Potency [9]	Potency [10]	Potency [11]	Potency [12]	Potency [13]	Potency [14]	Potency [15]	Potency [16]	Potency [17]	Potency [18]	Potency [19]	Potency [20]
CCCCNC(=O)NS(=O)(=O)c1ccc(C)cc1	inactive	inactive	inactive	inactive	inactive	inactive	inactive	inactive	inactive	inactive	inactive	inactive	inactive	inactive	inactive	inactive	inactive	inactive	inactive	inactive
CC(=O)OC(C)C	inactive	inactive	inactive	inactive	inactive	inactive	inactive	inactive	inactive	inactive	inactive	inactive	inactive	inactive	inactive	inactive	inactive	inactive	inactive	inactive
C=C[Si](OCCOC)(OCCOC)OCCOC	inactive	inactive	inactive	inactive	inactive	inactive	inactive	inactive	inactive	inactive	inactive	inactive	inactive	inactive	inactive	inactive	inactive	inactive	inactive	inactive
CCc1cccc(C)c1N	inactive	inactive	inactive	inactive	inactive	inactive	inactive	inactive	inactive	inactive	inactive	inactive	inactive	inactive	inactive	inactive	inactive	inactive	inactive	inactive
OC1CCCCC1	inactive	inactive	inactive	inactive	inactive	inactive	inactive	inactive	inactive	inactive	inactive	inactive	inactive	inactive	inactive	inactive	inactive	inactive	inactive	inactive
CCCCOCCOCCO	inactive	inactive	inactive	inactive	inactive	inactive	inactive	inactive	inactive	inactive	inactive	inactive	inactive	inactive	inactive	inactive	inactive	inactive		inactive
CCC(=O)OC/C=C/c1ccccc1	inactive	inactive	inactive	inactive	inactive	inactive	inactive	inactive	inactive	inactive	inactive	inactive	inactive	inactive	inactive	inactive	inactive	inactive	inactive	inactive
Cc1cccc2ccccc12	inactive	inactive	inactive	inactive	inactive	inactive	inactive	inactive	inactive	inactive	inactive	inactive	inactive	inactive	inactive	inactive	inactive	inactive	inactive	inactive
CC(C)=CCC/C(C)=C/C=O	inactive	inactive	inactive	inactive	inactive	inactive	inactive	inactive	inactive	inactive	inactive	inactive	inactive	inactive	inactive	inactive	inactive	inactive	inactive	inactive
COC(=O)c1ccc(C)cc1	inactive	inactive	inactive	inactive	inactive	inactive	inactive	inactive	inactive	inactive	inactive	inactive	inactive	inactive	inactive	inactive	inactive	inactive	inactive	
Nc1ncnc2nc[nH]c12	inactive	inactive	inactive	inactive	inactive	inactive	inactive	inactive	inactive	inactive	inactive	inactive	inactive	inactive	inactive	inactive	inactive	inactive		inactive
O=C=NCCCCCCN=C=O	inactive	inactive	inactive	inactive	inactive	inactive	inactive	inactive	inactive	inactive	inactive	inactive	inactive	inactive and 27 µM (active)	inactive	inactive	inactive	inactive	inactive	inactive
OC[C@H]1O[C@H](O[C@]2(CCl)O[C@H](CCl)[C@@H](O)[C@@H]2O)[C@H](O)[C@@H](O)[C@H]1Cl	inactive	inactive	inactive	inactive	inactive	inactive	inactive	inactive	inactive	inactive	inactive	inactive	inactive	inactive	inactive	inactive	inactive	inactive	inactive	inactive
CCCCCCCCCCCCCC(=O)OC(C)C	inactive	inactive	inactive	inactive	inactive	inactive	inactive	inactive	inactive	inactive	inactive	inactive	inactive	inactive	inactive	inactive	inactive	inactive	inactive	inactive
CC(C)OP(=O)(CP(=O)(OC(C)C)OC(C)C)OC(C)C	inactive	inactive	inactive	inactive	inactive	inactive	inactive	inactive	inactive	inactive	inactive	inactive	inactive	inactive	inactive	inactive	inactive	inactive	inactive	inactive
